Data on 13 compounds can be found in PubChem BioAssay (NCATS).

Inconclusive results are not listed. Calls of active or inactive are those of the source. Calls follow the shape of the dose curve; as a rule, active = well fitted curve in the direction sought with a large enough effect; inconclusive = small, poorly fitted or top-dose-only effect, or another doubt; inactive = no such curve, though single readings can be large; an effect the other way counts as inactive or inconclusive.

Test [1] deals with Zika virus NS2B-NS3 protease. The experiment in a line: Primary screen GU AMC qHTS for Zika virus inhibitors (AID 1347154). Also: nearly all actives have a fitted effect of over 70% in size. In outline: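 Unlinked Zika NS2B hydrophilic domain/NS3 protease domain noncovalent complex (25 nM final) in 10 mM Tris-HCl pH 8.0, 0.01% Tween 20, with AMC peptide substrate. Fluorescence (ex 340, em 450 nm) change over 15 min, room temperature; percent inhibition fitted to 4-parameter Hill equation.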

Test [2] concerns Zika virus NS2B-NS3 protease (linked construct). Kind of test: Primary screen NINDS Rhodamine qHTS for Zika virus inhibitors (AID 1347160). Also: nearly all actives have a fitted effect of over 55% in size. The essentials:
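Each compound, titrated, sat 15 min with 25 nM linked protease before 1.5 microM Rhodamine110 substrate went in. Fluorescence gain over the next 15 min, in pH 8.0 Tris with Tween 20, gave Hill-fitted curves.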

In test [3] the test system is Zika virus NS2B-NS3 protease (unlinked complex). The experiment in a line: Primary screen GU Rhodamine qHTS for Zika virus inhibitors: Unlinked NS2B-NS3 protease assay (AID 1347159). Also: nearly all actives have a fitted effect of over 60% in size. The essentials:
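In dose–response format, inhibition of unlinked protease (25 nM) was measured with 1.5 microM bis-peptide Rhodamine110 substrate. Aprotinin served as the intraplate control.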
On the technique in general: Quantitative high-throughput screening tests each substance at several concentrations.

Turning to `O=C(c1ccc(C(=O)N2CCC(N3CCCC3)CC2)c(Nc2ccccc2)c1)N1CCC(N2CCCC2)CC1`, the Potency result in test [1] and in test [2] was “inactive” throughout.

On to `O=C(Nc1ccc(OC(F)(F)F)cc1)c1sccc1NCc1ccnc2ccccc12`, for which the Potency entry in test [1], in test [3] and in test [2] was “inactive” throughout.

Turning to `CCCCC(F)(F)[C@@]1(O)CC[C@H]2[C@H](CC(=O)[C@@H]2CCCCCCC(=O)O)O1`, the Potency entry in test [1], in test [3] and in test [2] was “inactive” throughout.

For the compound `NC1(C(=O)N[C@@H](CCO)c2ccc(Cl)cc2)CCN(c2ncnc3[nH]ccc23)CC1`, the Potency result in test [1], in test [3] and in test [2] was “inactive” each time.

As for `NS(=O)(=O)c1cc(Cl)c(Cl)c(S(N)(=O)=O)c1`, the Potency result in test [1], in test [3] and in test [2] was “inactive” throughout.

On to `Cc1cnc(Nc2cccc(CN3CCOCC3)c2)nc1Nc1cccc(S(=O)(=O)NC(C)(C)C)c1`, for which the Potency result in test [1], in test [3] and in test [2] was “inactive” each time.

`CCNC(=O)c1noc(-c2cc(C(C)C)c(O)cc2O)c1-c1ccc(CN2CCOCC2)cc1`: the Potency entry in test [1], in test [3] and in test [2] was “inactive” in each case.

Turning to `O=C(CC12CC3CC(CC(C3)C1)C2)Nc1cccc2nc(NCCNCCO)ccc12`, the Potency entry in test [1], in test [3] and in test [2] was “inactive” throughout.

For `Clc1ccc(C2(c3ccc(-c4cn[nH]c4)cc3)CCNCC2)cc1`, the Potency result in test [1], in test [3] and in test [2] was “inactive” each time.

For `C[C@@H](N)c1ccc(C(=O)Nc2ccnc3[nH]ccc23)cc1`, the Potency entry in test [1], in test [3] and in test [2] was “inactive” in each case.

As to `Nc1[nH]nc2nnc(-c3c(-c4ccccc4)nn4ccccc34)cc12`, the Potency entry in test [1], in test [3] and in test [2] was “inactive” in each case.

Regarding `NC(=O)c1ccc(N(C(N)=O)c2c(F)cccc2F)nc1-c1ccc(F)cc1F`, the Potency entry in test [1], in test [3] and in test [2] was “inactive” each time.

`Fc1ccc(CNc2ncnc3ccc(F)cc23)cc1`: the Potency result in test [3] and in test [2] was “inactive” in each case.
